Experimental data reported in the supplement of paper PMC6555819.

Tests used:
Experiment in all cases: PBM binding z-score (relative to random genomic background probes); higher = stronger binding; sequences stand for … in GC…GCGATTGACAGCGTAGAATGAAGG
[1] = tested on: FXR:RXRa (NR concentration 270 nM, RXRa partner concentration 90 nM)
Procedure, shortened: (§1)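 Antibodies against each partner of ligand-free nuclear receptor dimers (one per run) detected binding on custom Agilent 4×180K protein-binding microarrays after 1 h incubation. The double-stranded probes had 34-nt variable regions carrying direct-repeat seeds, single-nucleotide variants, half-site ablations and random human genomic background sequences. Binding z-scores, from regression-normalized fluorescence, use the random background probes as reference.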

[2] = tested on: LXRa:RXRa (NR concentration 270 nM, RXRa partner concentration 90 nM)
Procedure, shortened: as §1

[3] = tested on: LXRa homodimer (NR concentration 270 nM)
Procedure, shortened: as §1

[4] = tested on: LXRb:RXRa (NR concentration 270 nM, RXRa partner concentration 90 nM)
Procedure, shortened: as §1

[5] = tested on: LXRb homodimer (NR concentration 270 nM)
Procedure, shortened: as §1

[6] = tested on: PPARa:RXRa (NR concentration 270 nM, RXRa partner concentration 90 nM)
Procedure, shortened: as §1

[7] = tested on: PPARg:RXRa (NR concentration 180 nM, RXRa partner concentration 90 nM)
Procedure, shortened: as §1

[8] = tested on: PPARg:RXRa 270nM:90nM, anti-RXR (NR concentration 270 nM, RXRa partner concentration 90 nM)
Procedure, shortened: as §1

[9] = tested on: PPARg:RXRa 30nM:10nM, anti-RXR (NR concentration 30 nM, RXRa partner concentration 10 nM)
Procedure, shortened: as §1

[10] = tested on: PPARg:RXRa 90nM:30nM, anti-RXR (NR concentration 90 nM, RXRa partner concentration 30 nM)
Procedure, shortened: as §1

[11] = tested on: PPARg:RXRa DBDmut IVT, anti-RXR (DBD mutation: RXRa K156A/R161A, NR concentration 270 nM, RXRa partner concentration 90 nM)
Procedure, shortened: as §1

[12] = tested on: PPARg:RXRa IVT, anti-PPARg (NR concentration 270 nM, RXRa partner concentration 90 nM)
Procedure, shortened: as §1

[13] = tested on: PPARg DBDmut:RXRa IVT, anti-PPARg (DBD mutation: PPARg1 K132A/R137A, NR concentration 270 nM, RXRa partner concentration 90 nM)
Procedure, shortened: as §1

[14] = tested on: PPARg DBDmut IVT, anti-PPARg (DBD mutation: PPARg1 K132A/R137A, NR concentration 270 nM)
Procedure, shortened: as §1

[15] = tested on: PPARg homodimer (NR concentration 180 nM)
Procedure, shortened: as §1

[16] = tested on: PXR:RXRa (NR concentration 270 nM, RXRa partner concentration 90 nM)
Procedure, shortened: as §1

[17] = tested on: PXR homodimer (NR concentration 270 nM)
Procedure, shortened: as §1

[18] = tested on: RARa:RXR (NR concentration 270 nM, RXRa partner concentration 90 nM)
Procedure, shortened: as §1

[19] = tested on: RARa homodimer (NR concentration 270 nM)
Procedure, shortened: as §1

[20] = tested on: RARb:RXRa (NR concentration 270 nM, RXRa partner concentration 90 nM)
Procedure, shortened: as §1

| Sequence | PBM binding z-score [1] | PBM binding z-score [2] | PBM binding z-score [3] | PBM binding z-score [4] | PBM binding z-score [5] | PBM binding z-score [6] | PBM binding z-score [7] | PBM binding z-score [8] | PBM binding z-score [9] | PBM binding z-score [10] | PBM binding z-score [11] | PBM binding z-score [12] | PBM binding z-score [13] | PBM binding z-score [14] | PBM binding z-score [15] | PBM binding z-score [16] | PBM binding z-score [17] | PBM binding z-score [18] | PBM binding z-score [19] | PBM binding z-score [20] |
| --- | --- | --- | --- | --- | --- | --- | --- | --- | --- | --- | --- | --- | --- | --- | --- | --- | --- | --- | --- | --- |
| ACTAGCAGGCCAAGTTTGGTTCACTCAAACAAAG | -0.324 | -0.317 | -0.342 | -0.0394 | -0.539 | 0.158 | -0.322 | -0.162 | -0.424 | -0.301 | 0.651 | 0.311 | 0.0208 | -0.415 | -0.521 | 0.287 | 0.256 | 0.113 | -0.755 | 0.54 |
| CAAACTAGGTCAAAGGCCAAAGTCGAGCCAACCA | 5.15 | 3.93 | 0.637 | 3.08 | -0.153 | 6.63 | 11.3 | 9.98 | 9.75 | 10.9 | 7.91 | 8.52 | 1.47 | 0.202 | 1.73 | 2.9 | 0.159 | 4.68 | 0.255 | 4.31 |
| TAGCGTAGGTCAGATCGGGCCAGTATACGCTATA | 2.62 | 1.36 | -0.421 | 0.809 | -0.55 | 1.99 | 0.602 | 0.725 | 0.0137 | 0.225 | -0.503 | 0.617 | -0.164 | -0.912 | -0.143 | 1.48 | -0.976 | 1.23 | -1.14 | 3.07 |
| TTGAGTAGGTTAGTCGGGGCATTCAGCCAACATA | 0.205 | 0.325 | 0.413 | 0.932 | 0.285 | 1.11 | 0.307 | 0.997 | 0.398 | 0.742 | 3.52 | 3.36 | 0.385 | 0.257 | 0.88 | 0.618 | 0.715 | 0.545 | 0.987 | 0.733 |
| ATATGTAGGTTAAGGGTCTTTCAGGTTGGTTCGC | 1.3 | 1.7 | 0.812 | 1.77 | 0.832 | 4.62 | 8.46 | 8.05 | 6.71 | 8.67 | 7.78 | 7.16 | 1.06 | 1.67 | 2.46 | 1.45 | 1.1 | 1.64 | 1.86 | 1.55 |
| TAGCCTAGGTCATGGCCCAGTATACCACGCGAAC | 4.7 | 3.85 | 0.774 | 2.64 | -0.293 | 4.33 | 4.27 | 3.99 | 1.14 | 2.95 | 1.98 | 4.42 | 0.172 | -0.0252 | 3.1 | 1.91 | -0.224 | 3.53 | 0.397 | 4.01 |
| TAGCCTATGTCAGATCGGGCCAGTATACGCTATA | -0.25 | -0.56 | -0.38 | -0.651 | -0.818 | -0.546 | 0.0766 | -0.557 | -0.477 | -0.278 | -0.342 | -0.424 | -0.269 | -0.692 | -1.19 | -0.323 | -0.853 | 0.184 | -0.755 | 0.0129 |
| CCTACTGGGCCAAAGGTCGTTGATTCCAATGCTC | 1.29 | 1.46 | -0.124 | 1.91 | -0.505 | 5.3 | 11.1 | 9.69 | 9.46 | 10.5 | 5.47 | 5.6 | 0.111 | -0.79 | 1.18 | 2.45 | 0.0615 | 3.09 | -0.377 | 1.97 |
| TCTAGCAGGACAGAGGGTCACTCAAGAGGTACGG | 0.869 | 1.11 | -0.354 | 1.18 | -0.839 | 2.19 | 1.45 | 2.25 | 2.15 | 2.31 | 0.809 | 0.465 | -0.0481 | -0.462 | 0.414 | 1.48 | -0.392 | 2.3 | -0.209 | 2.06 |
| CCGACTGGGGGAAGGTTACCATAACGCACAGCCA | 0.719 | 1.05 | 0.199 | 2.11 | 2.85 | 1.71 | 1.63 | 2.33 | 0.95 | 1.37 | 0.717 | 2.1 | 0.867 | 1.69 | 0.69 | 0.63 | 0.357 | 0.802 | 0.511 | 1 |
| CCTCGGAGCACAACAGGAGGTCAGAGCTGCCAGA | 0.811 | 1.54 | 1.97 | 1.4 | -0.755 | 1.65 | 0.0996 | 0.038 | -0.859 | -0.308 | -0.234 | 0.244 | -0.72 | -1.62 | 1.23 | 1.56 | 0.0895 | 2.01 | 0.0401 | 1.74 |
| TCTGCTAGGTCAACGATGGTCAGCTACTCTGCTA | 3.16 | 2.86 | -0.273 | 1.48 | -0.302 | 3.3 | 2.4 | 3.05 | 1.62 | 2.47 | 4.3 | 4.17 | -0.186 | -0.6 | 0.254 | 1.42 | -0.802 | 1.93 | -0.564 | 4.14 |
| CCGACTGGGGCAGAAAGGTTAACATACCATCCGG | 0.257 | 0.795 | 0.102 | 1.32 | -1.1 | 2.45 | 1.92 | 2.76 | 1.1 | 2.38 | 1.78 | 2.39 | -0.202 | -1.36 | 1.53 | 1.19 | -0.126 | 1.95 | 0.0538 | 1.98 |
| TCTTGTAGATCAAATGTTAAGAAAGCCGAAGCCT | 0.704 | 0.517 | -0.184 | 0.216 | 0.123 | 1.15 | 1.12 | 3.42 | 3.84 | 3.61 | 2.21 | 0.573 | 0.744 | 0.647 | 0.284 | 0.199 | 0.012 | 0.519 | 0.868 | -0.134 |
| ATCTCTAGGTAACACGTTCAGTGAAAGAGAGGAC | 0.359 | 0.232 | 0.454 | 0.113 | 0.898 | 0.511 | 0.99 | 1.06 | 0.213 | 0.803 | 3.45 | 3.05 | 1.75 | 1.04 | 0.135 | 0.0713 | 0.206 | 0.208 | 0.489 | 0.552 |
